# Results reported in PubChem BioAssay AID1212 (NMMLSC, 2008).
# A number with no mark means an inactive call. Active and inactive are the calls of the source.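 How the source made its calls: active means blocks over 60% of fluorescent estradiol binding at 10 µM; inactive means the rest.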
# Target: G-protein coupled estrogen receptor 1 (Homo sapiens) (UniProt Q99527)
# Experiment: displacement of E2-Alexa633 from GPER – cell-based, Cos7 GPR30-GFP, flow cytometry, 10 µM, primary screen (AID 1212)
# Conditions: fluorescent estrogen competition, at 10 µM; active compounds read high
SMILES,inhibition,outcome
COC(=O)c1ccc2c(c1)C1C=CCC1C(c1cccc([N+](=O)[O-])c1)N2 (configuration not stated),16%,–
CCCCCCc1cc2c3c(c(=O)oc2cc1OCC(N)=O)CCC3,–,inactive
CCCCOc1cc(OCCCC)c2c3c(c(=O)oc2c1)CCCC3,34%,–
O=C1CC(c2ccc3c(c2)OCO3)c2ccc3ccccc3c2N1 (configuration not stated),–,inactive
Cc1c(Cc2ccccc2)c(=O)n2c([nH]c3ccccc32)c1C#N,8%,–
CCc1cc2c3c(c(=O)oc2cc1OCC(=O)OC)CCCC3,–,inactive
CCOC(=O)COc1cc2oc(=O)c3c(c2cc1CC)CCCC3,–,inactive
O=C(O)c1ccc2c(c1)C1C=CCC1C(c1cccc([N+](=O)[O-])c1)N2 (configuration not stated),57%,–
COc1cc([N+](=O)[O-])cc2c1NC(c1ccccc1Cl)C1CC=CC21 (configuration not stated),–,inactive
CCOc1ccc(NS(=O)(=O)c2ccc3c(c2)[C@H]2C=CC[C@H]2[C@@H](c2cccc([N+](=O)[O-])c2)N3)cc1,20%,–
O=c1oc2cc(O)ccc2c2c1CCC2,–,inactive
CC1=CC(C)C2(CO)COC(c3ccccc3O)C1C2C (configuration not stated),–,inactive
COC(=O)c1ccc(OCc2c(C)noc2C)cc1,61% (active),–
Cc1ccc(-n2cc3c(c(C#N)c2=N)CC(C)(C)CC3=O)cc1,–,inactive
CCOc1cc2c(cc1OCC)C(C(CC)CC)NCC2 (configuration not stated),–,inactive
CCC(Oc1ccc2c3c(c(=O)oc2c1C)CCC3)C(=O)OC (configuration not stated),–,inactive
CCCCc1cc2c(=O)c(-c3ccccn3)coc2cc1O,3%,–
CCCc1cc(=O)oc2c(C)c(OC3CCCCC3=O)ccc12 (configuration not stated),–,inactive
CSC(=O)CNC1(Cc2ccc(O)cc2)CCCCC1,–,inactive
COc1ccc(NS(=O)(=O)c2ccc3c(c2)[C@H]2C=CC[C@H]2[C@@H](c2cccc(OC)c2OC)N3)cc1,44%,–
C=C1c2ccc(OC)cc2NC(=O)N1c1ccccc1,–,inactive
CC(C)CN(Cc1c(O)ccc2c3c(c(=O)oc12)CCC3)CC(C)C,3%,–
COc1ccc(Oc2ccc3c(c2)c2c4n3CCNC4CCC2)cc1 (configuration not stated),–,inactive
CC1(C)Cc2[nH]c(=O)c(C(=O)O)cc2CO1,–,inactive
COc1ccc2[nH]c3c(c2c1)CCNC3=O,15%,–
COc1ccc(C2(CNCC(N)=O)CCCC2)cc1OC,–,inactive
CCOc1ccc(NS(=O)(=O)c2ccc3c(c2)[C@H]2C=CC[C@H]2[C@@H](c2ccc(C(=O)O)cc2)N3)cc1,100% (active),–
